According to the supplement of paper PMC6555819:

The sequences below were run on PPARa:RXRa (NR concentration 270 nM, RXRa partner concentration 90 nM) (assay: PBM binding z-score (relative to random genomic background probes); higher = stronger binding; sequences stand for … in GC…GCGATTGACAGCGTAGAATGAAGG).
Method: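 Protein-binding microarray (Agilent 4x180K custom design, double-stranded 60-nt probes: 5' GC cap, 34-nt variable region, 24-nt constant primer region; full probe sequence given). Purified or IVT nuclear receptor:RXRα heterodimers (3:1 NR:RXRα, mostly 270:90 nM) or homodimers were incubated for 1 h in PBS with 2% milk and no ligand, then detected with Alexa488 antibodies. Fluorescence from o1-orientation probes (~5 replicates averaged) was converted to z-scores against 500 random hg19 background probes. Variable regions are seed direct-repeat (DR0–DR5) sites, all their single-nucleotide variants and half-site ablations.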

| Sequence | PBM binding z-score |
| --- | --- |
| AGTCAAAGTTCATCTAGGTCACGTAAGATATGCT | 5.68 |
| AATAAAGGGTCATCGTAGGCCAGAGTACGCACAG | 5.96 |
| CGTCAAACTTCAACTAAGGTAACGTAAAGCACGC | 0.493 |
| TCTGCTAGGTCAACGTTGGTCAGCTAATCTGCTA | 3.2 |
| CGAACTACGTCATCCAGGACAGTGAATACATTGA | -0.0578 |
| TAGCCTAGGTCACATCGGGCCAGTATACGCTATA | 3.16 |
| CGAACTAGGTCGTCCAGGACAGTGAATACATTGA | 2.09 |
| ATATGTAGGTTAGCTGGGGTCATTCACACTAGGC | 5.22 |
| CCTTACGGGTCACGAGGTTGTAGCACGACGAGCG | 5.73 |
| ATCGAAAGGTCGACCAGGTGAGTATACACCGTTT | 4.53 |
| TAGCCTAGGTCATGCGGGACAGTATAGTGTCGGC | 3.53 |
| CGTCAAAGTTCAACTGAGGTAACGTAAAGCACGC | 5.29 |
| CAAACGAGGTCAAAGGTCAAAGTCGAGCCAACCA | 7.69 |
| CCGAATAGGTTACGAGGGGGCATTCAGTGCGAAT | 3.85 |
| CCTTACGGGTCAAGGTTATAGCCCGGGTGGTACG | 4.97 |
| GCTGCGAGGTCAACTGATGGTCAGCTAAAGCTCG | 6.02 |
| CTATGTGGGTTAAGGGGGTCATTCAGTTTGAAAG | 6.22 |
| TAGCCTAGGTTATGGGCCAGTATACCACGCGAAC | 0.542 |
| AGAATGAGGTCATTAAGATCAGGGAATTGCGGTC | 6.05 |
| CGTCCAAGGTCACGGTCAGTGAAAGAGACTCGAA | 6.27 |

| Sequence | PBM binding z-score |
| --- | --- |
| TAGCCTAGTTCATGCGGGCCAGTATAGTGTCGGC | 0.278 |
| ATATGTAGGTTATCTGGGGTCATTCAGACTAGGC | 5.4 |
| AGAATGAGGTCATACGTAGATCAGGGAAGAAAGT | 6.29 |
| CCTACTGGGCCAAAGAGGTCATTGATGCCGATAA | 4.55 |
| AGAATGAGGTTACCAAAGGTCAGGGAAACGCTTG | 5.55 |
| TCTCGGAGGACACAAAGGTCAGAGCTTTCCAGAG | 3.86 |
| ATCGAAAGGTCTAAGGTGAGTATACCCACCCGAA | 1.52 |
| CCTAGCAGGCCAATCTAGGTCACTCAAGGCTTGA | 3.15 |
| AGAATGAGGTTAAGTTCAGGGAAACAGAATACAT | 4.63 |
| CGTCTAAGGTCATAGGAGGTCAGTGAAGACAGAT | 6.24 |
| AGAATGAGGTTACCAAAGTTCAGGGAAACGCTTG | 4.6 |
| AGAATGAGGTCAAGATCAGGGAAACAGAATACAT | 6.42 |
| TAGCCTAGGTCATTCAGGGGCCAGCATAGAAAGC | 3.89 |
| TCTAGTTGGTCACGGAGGTCACAAACGACGGGTA | 3.87 |
| GCTAGTTGGTCAGTAAAAGGTGACACACCGGTCG | 1.54 |
| TCGAGTAGGTCACGGGGGCATTCAGGGATGAAGA | 6.09 |
| TCTAGTTGGTCACGGAGGTCCCACACGACGGGTA | 0.66 |
| ATCGAAAGGTCGACGCGGTGAGTATACACCGTTT | 3.97 |
| GATACAGGGTCAGCTACAGGCCAGAGTATGGAAA | 4.88 |
| CCTACTGGGTCACGAAAGGTCATTGATTCAGTGA | 6.44 |
